Source: PubChem BioAssay (NCATS)
Results filed as inconclusive are left out. Activity calls are given as the source filed them. Unless noted, calls come from the whole dose curve; as a rule, active = well fitted curve in the direction sought with a large enough effect; inconclusive = small, poorly fitted or top-dose-only effect, or another doubt; inactive = no such curve, though single readings can be large; an effect the other way counts as inactive or inconclusive.

Assays:
[1] = AP1 Signaling Pathway (AID 357; active = well fitted curve in either direction with a large enough effect, not every such curve was filed as active; note: % is set by controls: 0 for no effect and ±100 for the full control effect)
Method in brief: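 ME-180 cells with beta-lactamase reporter under AP-1 response element, stimulated with EC50 EGF; compounds tested in titration series, 5 h at 37 °C. CCF4 substrate added 2.5 h at room temperature; 460/530 nm emission ratio gave %activity and AC50.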

[2] = NFAT Signaling Pathway (AID 444; active = well fitted curve in either direction with a large enough effect, not every such curve was filed as active;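 note: carbachol stimulus at about its EC50 of 1 µM final; % is set by controls: 0 for no effect and ±100 for the full control effect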); settings: Jurkat NFAT-bla M1, carbachol, beta-lactamase ratio, 5 h; at 38 µM (top of the series)
Method in brief: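 Read-out: CCF4 FRET ratio (460 nm/530 nm) after 1 h RT dye loading, used for %activity and AC50 from titration series. Cells: Jurkat NFAT-β-lactamase/M1 line, treated with compound plus 1 uM carbachol for 5 h, 37 °C.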

[3] = biological target: Glucocorticoid receptor (Homo sapiens) (UniProt P04150); assay: GR-GFP Redistribution (AID 450;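 active = compounds whose dose series gives a full or clear partial fitted curve of increased nuclear translocation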; note: potency is the fitted concentration of half-maximal effect); settings: U2OS GR-GFP nuclear translocation, laser cytometry, 2 h
[4] = biological target: Glucocorticoid receptor (Homo sapiens) (UniProt P04150); assay: GR-EFC Redistribution (AID 451; calls by dose curve; note: potency is the fitted concentration of half-maximal effect); settings: CHO-K1 GR-EFC translocation, beta-gal luminescence, 2 h
Method in brief: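 Translocation of GR-ED fusion to nuclear EA restores b-gal, read by luminescence after 1 h room-temperature detection. Engineered CHO-K1 biosensor cells, 1,000/well, exposed 2 h at 37 C to titrations up to 46 uM final.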

[5] = biological target: 3',5'-cyclic-AMP phosphodiesterase 4B (Homo sapiens) (UniProt Q07343); assay: qHTS Assay for Inhibitors of PDE-IV (AID 607; active = well fitted activation curve with a large enough effect in the main read-out, with a control signal flat, not every such curve was filed as active; note: % of control where 0% means no effect)
Method in brief: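 HEK293 ACTOne cells with CNG channel (1000/well), endogenous PDE4; membrane potential dye, compounds up to 22.9 uM final. Fluorescence Ex 535/Em 590; RO 20-1724 (100 uM final) as reference.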

[6] = biological target: Guanine nucleotide-binding protein G(i) subunit alpha-1 (Homo sapiens) (UniProt P63096); assay: qHTS Assay for Inhibitors of RGS12 GoLoco Motif Activity (Green Fluorophore) (AID 879);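 note: 0% = labeled peptide with Gαi1 and full inhibition = labeled peptide alone without protein; negative values mean loss of peptide binding seen as reduced polarization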
Method in brief: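 A drop in FITC polarization marked displacement of the FITC-tagged RGS12 GoLoco peptide (10 nM) from Gαi1 (50 nM). Compounds were incubated 10 min at room temperature in Tris pH 7.5 buffer containing 150 mM NaCl, 0.1 mM GDP and 0.05% NP40; unlabeled peptide titration served as control.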

[7] = biological target: Muscarinic acetylcholine receptor M1 (Rattus norvegicus) (UniProt P08482); assay: qHTS Assay for Antagonists of Acetylcholine Muscarinic M1 Receptor: Kinetic Measurement of Intracellular Calcium Response (AID 943);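 note: Fluo-4 calcium signal as peak divided by basal fluorescence over 4 min; nearly all actives have a fitted effect of over 75% in size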
Method in brief: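 Read-out: peak over basal Fluo-4 fluorescence, kinetic at 1 Hz for 4 min after EC80 carbachol (100 nM final). Rat M1-CHO cells, dye loaded 1 h at 37C, compound added 10 min before agonist.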

[8] = biological target: Muscarinic acetylcholine receptor M1 (Rattus norvegicus) (UniProt P08482); assay: qHTS Assay for Antagonists of Acetylcholine Muscarinic M1 Receptor: Measurement of IP-One Response (AID 944); note: nearly all actives have a fitted effect of over 75% in size
Method in brief: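 Read-out: HTRF competition between d2-IP1 and Eu-cryptate anti-IP1 antibody, emission 620 and 665 nm. Stimulus was carbachol, EC80 (200 nM), for 30 min in M1-CHO cells (rat receptor), after 10 min compound pre-treatment.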

[9] = biological target: Pyruvate kinase (Leishmania mexicana) (UniProt Q27686); assay: qHTS Validation Assay for Inhibitors of Leishmania Mexicana Pyruvate Kinase (AID 945);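 note: 0% = DMSO only neutral control wells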
Method in brief: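 Eight-point qHTS titrations; enzyme 0.2 nM LmPYK (E451W mutant); substrates 0.5 mM PEP, 0.1 mM ADP; 7 mM MgCl2; 1 h room temperature; PKLight luminescence normalized to neutral control.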

[10] = biological target: Pyruvate kinase PKM (Homo sapiens) (UniProt P14618); assay: qHTS Assay for Activators of Human Muscle Pyruvate Kinase (AID 954; active = well fitted curve in the direction sought with a large enough effect, not every such curve was filed as active;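 note: 0% = uninhibited enzyme and -100% = no enzyme or full thiadiazolimine inhibition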)
Method in brief: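 Compound pinned into substrate mix (0.5 mM PEP, 0.1 mM ADP), then 0.1 nM PKM2 added; 1 h, RT. Stop/detection luciferase reagent added, luminescence read. Normalized to no-inhibition and no-enzyme or reference-inhibitor controls.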

[11] = biological target: Alpha-galactosidase (Coffea arabica) (UniProt Q42656); assay: Counterscreen for Glucocerebrosidase Inhibitors: qHTS Assay for Coffee Bean alpha-Galactosidase at pH 4.5 (AID 957);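 note: plate controls were enzyme alone for no effect and no enzyme for full effect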
Method in brief: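 Fluorogenic read-out: 4-methylumbelliferone at Ex 365/Em 440 nm after NaOH/glycine stop (pH 10). Enzyme 2 nM, 4-MU-alpha-galactoside 80 uM, citrate buffer pH 4.5, 20 min RT; normalized to no-enzyme and enzyme controls.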

[12] = biological target: Alpha-galactosidase A (Homo sapiens) (UniProt P06280); assay: Counterscreen for Glucocerebrosidase Inhibitors: qHTS Assay for Human alpha-Galactosidase at pH 4.5 (AID 992); note: 0% is about no effect
Method in brief: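 Steps: enzyme (2 nM final), then compound across 0.7 nM to 77 uM, then 80 uM fluorogenic galactopyranoside substrate; incubate 20 min at room temperature; quench at pH 10; measure fluorescence at 365/440 nm.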

[13] = biological target: alpha-glucosidase (Oryza sativa, rice) (UniProt Q653V4); assay: Counterscreen for Glucocerebrosidase Inhibitors: qHTS Assay for Rice alpha-Glucosidase at pH 5.0 (AID 997);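 note: 0% = full activity with enzyme and -100% = basal without enzyme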
Method in brief: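 Endpoint fluorogenic assay at pH 5.0: compounds (0.7 nM to 77 uM) titrated against 4 nM rice enzyme and 400 uM 4-MU-alpha-glucoside for 20 min at room temperature; NaOH/glycine stop, read ex 365/em 440 nm, Hill-fitted AC50.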

[14] = biological target: Alpha-galactosidase (Coffea arabica) (UniProt Q42656); assay: Counterscreen for Glucocerebrosidase Inhibitors: qHTS Assay for Coffee Bean alpha-Galactosidase at pH 5.9 (AID 998);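 note: plate controls were uninhibited enzyme for no effect and no-enzyme basal signal for full effect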
Method in brief: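 Fluorogenic 4-MU substrate hydrolysis, 80 uM substrate and 2 nM coffee bean alpha-galactosidase, pH 5.9 citrate buffer, 20 min at room temperature, then NaOH/glycine stop. Titration 0.7 nM–77 uM, normalized to no-enzyme and enzyme controls, AC50 via Hill equation.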

[15] = Validation of Assay for Modulators of Lamin A Splicing (AID 1459; active = well fitted curve in the direction sought with a large enough effect in the signal ratio; the % refers to the signal ratio;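 note: cells exposed to compound for two days before reading; 0% is about no effect; ratio rise marks activators and ratio drop marks inhibitors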)
Method in brief: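 Dual-reporter HeLa S3 line (lamin A-EGFP minigene, DsRed2) treated with compounds 48 hrs, 0.5% DMSO final. Endpoint: EGFP/DsRed2 total intensity ratio from laser-scanning microplate cytometry.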

[16] = Counterscreen for APE1 Inhibitors: Fluorescent Dye Displacement Validation Assay (AID 1707);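 note: plate controls were ThO with dsDNA and no compound for no effect and ThO without dsDNA for full effect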
Method in brief: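 Reaction mixture of 250 nM Thiazole Orange and 50 nM double-stranded abasic-site DNA was dispensed, compounds were pin-transferred, and fluorescence was read at endpoint (480 nm ex, 540 nm em). Reduced fluorescence indicated dye displacement by DNA binding.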

[17] = qHTS for differential inhibitors of proliferation of Plasmodium falciparum line 7G8 (AID 1815);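 note: parasite growth measured after three days of incubation; plate controls were vehicle wells for no effect and reference inhibitor wells for full effect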
[18] = qHTS for differential inhibitors of proliferation of Plasmodium falciparum line GB4 (AID 1816); settings: Potency: Plasmodium falciparum GB4 proliferation inhibition;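 note: parasite growth measured after 72 h incubation; 0% = vehicle DMSO and -100% = reference inhibitor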
[19] = qHTS for differential inhibitors of proliferation of Plasmodium falciparum line 3D7 (AID 1876);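 note: parasite growth measured after three days of culture; 0% = vehicle wells and -100% = reference inhibitor wells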
[20] = qHTS for differential inhibitors of proliferation of Plasmodium falciparum line D10 (AID 1877);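 note: parasites grown with compound for 72 h before DNA staining; plate controls were vehicle wells for no effect and reference inhibitor wells for full effect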
[21] = qHTS for differential inhibitors of proliferation of Plasmodium falciparum line Dd2 (AID 1882); settings: Potency: Plasmodium falciparum Dd2 proliferation inhibition;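 note: compound exposure of 72 h on infected erythrocytes; plate controls were DMSO vehicle for no effect and 0.29 µM artemisinin for full effect; nearly all actives have a fitted effect of over 65% in size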
Method in brief: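 RBC culture, 0.3% parasitemia / 2.5% Hct final; cpd added by pin tool in DMSO; 72 h, 37 C, 5% CO2; lysis buffer + SYBR Green I, o/n RT dark; FI 485/535; norm. to artemisinin 0.29 uM and DMSO.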

[22] = qHTS for differential inhibitors of proliferation of Plasmodium falciparum line W2 (AID 1883); settings: Potency: Plasmodium falciparum W2 proliferation inhibition;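 note: parasites grown with compound for 72 h before lysis and staining; 0% = vehicle wells and -100% = control inhibitor wells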
[23] = qHTS for differential inhibitors of proliferation of Plasmodium falciparum line HB3 (AID 1886); settings: Potency: Plasmodium falciparum HB3 proliferation inhibition;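 note: parasites grown with compound for 72 h before SYBR Green readout; plate controls were vehicle for no effect and reference inhibitor for full effect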
[24] = qHTS Assay for Modulators of Human Peripheral Myelin Protein 22 (PMP22) Expression/Activity (AID 1967; active = well fitted curve in the direction sought with a large enough effect in the signal ratio; the % refers to the signal ratio;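 note: 0% = untreated cells and 100% end not stated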)
Method in brief: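 Engineered MSC80 cells, Pmp22-promoter green and EF-alpha red luciferase reporters; 24h compound treatment at 37 °C. Concentration-response fits on green, red and ratio signals, each overlap-corrected, with %Activity normalized to untreated wells.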

[25] = biological target: Ferritin light chain (Equus caballus) (UniProt P02791); assay: qHTS Validation Assay for Identification of Novel General Anesthetics (AID 2323); note: % is set by controls: 0 for no effect and ±100 for the full control effect
Method in brief: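 Normalized fluorescence response, scaled between free 1-AMA and 1-AMA/apoferritin complex, fitted to a four-parameter Hill equation for concentration-effect values. Binding mix: 10 uM horse-spleen apoferritin, 50% saturated 1-AMA in PBS; read 380/535 nm after 10 min.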

[26] = biological target: ATP-dependent DNA helicase Q1 (Homo sapiens) (UniProt P46063); assay: qHTS Validation Assay for Inhibitors of RecQ-Like Dna Helicase 1 (RECQ1) (AID 2353);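 note: plate controls were DMSO vehicle for no effect and enzyme-free control for full effect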
Method in brief: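 RECQ1T1 50 nM; forked duplex (20 bp + 30-nt ss tails) 200 nM, ATP 2 mM final; pH 8.0, 2 mM MgCl2, 2.5 ug/ml poly(dI-dC); 15 min compound preincubation; discontinuous kinetic read over 2 h at RT.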

[27] = Validation screen for small molecules that induce DNA re-replication in MCF 10A normal breast cells (AID 463097); note: 0% is about no effect; nearly all actives have a fitted effect of over 60% in size
Method in brief: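 Following 48 hr compound incubation (37 C, 5% CO2), MCF 10A cells receive Hoechst for 40 min at 37 C. Nuclei are then scanned (excitation 405 nm, emission 500-530 nm) for total fluorescence intensity.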

[28] = Quantitative high throughput screen for delayed death inhibitors of the malarial parasite plastid, 48 hour incubation (AID 488752); note: % is set by controls: 0 for no effect and ±100 for the full control effect; nearly all actives have a fitted effect of over 65% in size
Method in brief: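 Luciferase-expressing P. falciparum in RBCs, 2% Hct, 0.1% parasitemia final; RPMI 1640 + 0.5% Albumax; 48 h, 37 C, 5% CO2; luminescence readout, signal drop = growth inhibition.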

[29] = biological target: M-phase phosphoprotein 8 (Homo sapiens) (UniProt Q99549); assay: qHTS Validation Assay for Inhibitors for MPP8 Chromodomain Interactions with Methylated Histone Tails (AID 488949);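 note: 50 nM MPP8 with 50 nM peptide preformed then compounds added for 30 min; AlphaScreen signal from MPP8 chromodomain bound to biotinylated H3K9me3 peptide; top concentration of the series differs between compounds; % is set by controls: 0 for no effect and ±100 for the full control effect; nearly all actives have a fitted effect of over 55% in size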
Method in brief: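 Chemiluminescent proximity assay: histidine-tag capture via nickel acceptor beads, biotin peptide via streptavidin donor beads. Protein and peptide each at 50 nM, pH 7.4, with 30 min incubations at room temperature for complex formation, compound exposure and bead binding.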

[30] = biological target: Transient receptor potential cation channel subfamily V member 1 (Homo sapiens) (UniProt Q8NER1); assay: HTS Assay for Compounds that Act as Enhancers of the Vanilloid Receptor 1 (AID 488979); note: 0% is about no effect
Method in brief: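 Calcium influx kinetics via Fluo-8 (480/520 nm) in TRPV1-expressing cells, 2000/well cultured overnight at 35.5C. Compound-alone read 3 min (agonist phase), followed by EC20 capsaicin challenge for 2 min (enhancer phase).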

[31] = biological target: Thyrotropin receptor (Homo sapiens) (UniProt P16473); assay: qHTS Assay for Antagonists of the Thyroid Stimulating Hormone Receptor (AID 488980); note: 0% is about no effect
Method in brief: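 Inhibition of TSH-stimulated cAMP accumulation was quantified by homogeneous time-resolved FRET in TSHR-transfected HEK293 cells. Agonist: TSH, 4 nM final (EC80).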

[32] = biological target: Thyrotropin-releasing hormone receptor (Homo sapiens) (UniProt P34981); assay: qHTS for Small Molecule Agonists and Allosteric Enhancers of Human TRH Receptor: Validation Screen for Agonists (AID 493127;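 active = calcium activation more than 3 SD above the typical response in the agonist read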;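 note: intracellular calcium rise by fluo-8 fluorescence before TRH EC20 addition; 0% is about no effect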); settings: TRH receptor agonist cell assay; at 2 µM; active compounds read high
Method in brief: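 Read-out: intracellular calcium release measured kinetically by FDSS (fluo-8, ex 480/em 530 nm), 1 reading/s after a 10-cycle baseline. TRHR cells, 2000/well, cultured 18 h at 33.5C, dye-loaded at room temp. Compound-evoked positive calcium signal flags agonists.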

[33] = biological target: Galactokinase (Homo sapiens) (UniProt P51570); assay: qHTS Validation Assay for Inhibitors of Human Galactokinase (GALK) (AID 493189); note: 0% is about no effect
Method in brief: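 Enzyme activity is inferred from ATP consumption: human GALK phosphorylates galactose (100 uM) using 35 uM ATP for 1 h at room temperature, and luciferase-based Kinase-Glo Plus reports unconsumed ATP.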

[34] = biological target: Voltage-gated inwardly rectifying potassium channel KCNH2 (Homo sapiens) (UniProt Q12809); assay: qHTS Assay for Small Molecule Inhibitors of the Human hERG Channel Activity (AID 588834);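 note: top concentration of the series differs between compounds; % is set by controls: 0 for no effect and ±100 for the full control effect; lower thallium flux fluorescence means stronger hERG block; nearly all actives have a fitted effect of over 50% in size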
Method in brief: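 Homogeneous FluxOR thallium flux assay using hERG-expressing U2OS cells (BacMam). Compound treatment about 10 minutes preceded stimulation; reduced fluorescence taken as channel block.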

[35] = system: Zika virus NS2B-NS3 protease; assay: Primary screen GU AMC qHTS for Zika virus inhibitors (AID 1347154);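 note: 0% = no-inhibitor control and -100% = no-enzyme control; nearly all actives have a fitted effect of over 70% in size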
Method in brief: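 Fluorogenic AMC-substrate cleavage by noncovalent NS2B-NS3 protease complex (25 nM, pH 8.0 Tris buffer with Tween 20) followed for 15 minutes at room temperature (~20% conversion). Percent inhibition from ex340/em450 signal change, fitted by 4-parameter Hill equation.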

[36] = Primary qHTS for small molecule stabilizers of the endoplasmic reticulum resident proteome: Secreted ER Calcium Modulated Protein (SERCaMP) assay (AID 1508630); note: % is set by controls: 0 for no effect and ±100 for the full control effect
Method in brief: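 The SH-SY5Y reporter protocol was run at 3 concentrations up to 38.3 uM (primary) or 11 concentrations (follow-up): 16 h compound, 100 nM thapsigargin for 4 h, then extracellular luciferase luminescence.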

Chain of Muscarinic acetylcholine receptor M1 (Rattus norvegicus) (P08482 whole entry, looked up): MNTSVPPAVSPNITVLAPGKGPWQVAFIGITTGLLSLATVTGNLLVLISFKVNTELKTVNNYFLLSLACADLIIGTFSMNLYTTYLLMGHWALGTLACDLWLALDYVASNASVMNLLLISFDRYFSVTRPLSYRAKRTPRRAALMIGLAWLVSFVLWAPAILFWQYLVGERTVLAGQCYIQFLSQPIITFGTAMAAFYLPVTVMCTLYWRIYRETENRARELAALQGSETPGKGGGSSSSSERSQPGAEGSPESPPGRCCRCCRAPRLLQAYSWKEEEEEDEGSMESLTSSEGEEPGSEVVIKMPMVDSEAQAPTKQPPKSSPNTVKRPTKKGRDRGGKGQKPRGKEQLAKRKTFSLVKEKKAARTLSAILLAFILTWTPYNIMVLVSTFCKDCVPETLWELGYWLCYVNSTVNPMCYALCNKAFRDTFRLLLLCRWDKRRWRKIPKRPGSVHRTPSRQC
Chain of Glucocorticoid receptor (Homo sapiens) (P04150 whole entry, looked up, the tested form may be a part): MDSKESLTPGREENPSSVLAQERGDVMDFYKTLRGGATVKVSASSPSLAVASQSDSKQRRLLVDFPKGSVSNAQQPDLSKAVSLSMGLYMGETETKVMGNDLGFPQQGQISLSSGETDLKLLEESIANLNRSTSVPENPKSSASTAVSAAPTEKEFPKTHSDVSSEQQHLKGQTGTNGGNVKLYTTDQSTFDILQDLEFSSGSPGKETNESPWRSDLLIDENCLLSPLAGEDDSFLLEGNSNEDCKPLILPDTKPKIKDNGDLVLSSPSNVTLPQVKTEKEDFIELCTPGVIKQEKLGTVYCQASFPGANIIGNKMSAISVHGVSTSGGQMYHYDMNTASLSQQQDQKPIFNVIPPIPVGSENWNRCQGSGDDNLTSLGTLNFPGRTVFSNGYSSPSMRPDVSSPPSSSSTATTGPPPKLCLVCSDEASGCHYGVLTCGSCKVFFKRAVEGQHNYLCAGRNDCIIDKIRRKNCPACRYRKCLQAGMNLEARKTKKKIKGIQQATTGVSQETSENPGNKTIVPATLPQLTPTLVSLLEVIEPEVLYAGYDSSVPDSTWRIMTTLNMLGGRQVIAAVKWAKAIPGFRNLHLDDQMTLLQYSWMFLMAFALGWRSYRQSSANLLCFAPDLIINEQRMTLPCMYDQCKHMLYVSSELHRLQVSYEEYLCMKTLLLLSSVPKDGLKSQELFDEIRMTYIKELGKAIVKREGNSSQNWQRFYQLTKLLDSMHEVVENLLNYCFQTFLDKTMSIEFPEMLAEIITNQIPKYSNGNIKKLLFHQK
Chain of Alpha-galactosidase (Coffea arabica) (Q42656 whole entry, looked up): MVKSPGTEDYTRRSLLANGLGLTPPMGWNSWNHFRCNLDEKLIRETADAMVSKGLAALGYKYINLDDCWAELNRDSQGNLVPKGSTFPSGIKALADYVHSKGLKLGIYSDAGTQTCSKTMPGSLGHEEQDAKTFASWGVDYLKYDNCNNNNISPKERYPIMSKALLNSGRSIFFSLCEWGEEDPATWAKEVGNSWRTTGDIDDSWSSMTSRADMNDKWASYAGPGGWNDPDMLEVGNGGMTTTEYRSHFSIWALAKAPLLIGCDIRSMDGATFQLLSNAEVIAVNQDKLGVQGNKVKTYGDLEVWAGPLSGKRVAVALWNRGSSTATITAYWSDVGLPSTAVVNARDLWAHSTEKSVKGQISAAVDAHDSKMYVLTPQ
Chain of Thyrotropin receptor (Homo sapiens) (P16473 whole entry, looked up): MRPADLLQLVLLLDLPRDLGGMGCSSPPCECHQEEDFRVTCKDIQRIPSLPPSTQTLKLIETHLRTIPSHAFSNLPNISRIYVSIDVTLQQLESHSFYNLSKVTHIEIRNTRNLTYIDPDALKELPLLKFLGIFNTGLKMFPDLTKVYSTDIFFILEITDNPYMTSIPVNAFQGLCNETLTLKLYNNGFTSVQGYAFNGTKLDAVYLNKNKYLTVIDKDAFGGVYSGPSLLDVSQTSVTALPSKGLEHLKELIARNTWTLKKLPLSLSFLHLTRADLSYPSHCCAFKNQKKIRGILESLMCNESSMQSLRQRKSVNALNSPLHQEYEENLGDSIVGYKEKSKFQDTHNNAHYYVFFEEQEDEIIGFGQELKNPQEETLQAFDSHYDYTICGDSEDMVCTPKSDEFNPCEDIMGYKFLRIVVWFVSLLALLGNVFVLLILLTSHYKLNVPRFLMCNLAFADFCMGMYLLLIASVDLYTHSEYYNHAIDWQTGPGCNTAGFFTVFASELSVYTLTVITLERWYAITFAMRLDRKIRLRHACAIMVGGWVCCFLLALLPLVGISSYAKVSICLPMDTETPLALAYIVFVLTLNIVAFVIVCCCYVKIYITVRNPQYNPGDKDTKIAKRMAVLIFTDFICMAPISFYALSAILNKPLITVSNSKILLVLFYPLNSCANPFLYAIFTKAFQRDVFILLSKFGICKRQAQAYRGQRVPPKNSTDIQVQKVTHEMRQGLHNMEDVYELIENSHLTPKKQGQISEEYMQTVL
Chain of Voltage-gated inwardly rectifying potassium channel KCNH2 (Homo sapiens) (Q12809 whole entry, looked up): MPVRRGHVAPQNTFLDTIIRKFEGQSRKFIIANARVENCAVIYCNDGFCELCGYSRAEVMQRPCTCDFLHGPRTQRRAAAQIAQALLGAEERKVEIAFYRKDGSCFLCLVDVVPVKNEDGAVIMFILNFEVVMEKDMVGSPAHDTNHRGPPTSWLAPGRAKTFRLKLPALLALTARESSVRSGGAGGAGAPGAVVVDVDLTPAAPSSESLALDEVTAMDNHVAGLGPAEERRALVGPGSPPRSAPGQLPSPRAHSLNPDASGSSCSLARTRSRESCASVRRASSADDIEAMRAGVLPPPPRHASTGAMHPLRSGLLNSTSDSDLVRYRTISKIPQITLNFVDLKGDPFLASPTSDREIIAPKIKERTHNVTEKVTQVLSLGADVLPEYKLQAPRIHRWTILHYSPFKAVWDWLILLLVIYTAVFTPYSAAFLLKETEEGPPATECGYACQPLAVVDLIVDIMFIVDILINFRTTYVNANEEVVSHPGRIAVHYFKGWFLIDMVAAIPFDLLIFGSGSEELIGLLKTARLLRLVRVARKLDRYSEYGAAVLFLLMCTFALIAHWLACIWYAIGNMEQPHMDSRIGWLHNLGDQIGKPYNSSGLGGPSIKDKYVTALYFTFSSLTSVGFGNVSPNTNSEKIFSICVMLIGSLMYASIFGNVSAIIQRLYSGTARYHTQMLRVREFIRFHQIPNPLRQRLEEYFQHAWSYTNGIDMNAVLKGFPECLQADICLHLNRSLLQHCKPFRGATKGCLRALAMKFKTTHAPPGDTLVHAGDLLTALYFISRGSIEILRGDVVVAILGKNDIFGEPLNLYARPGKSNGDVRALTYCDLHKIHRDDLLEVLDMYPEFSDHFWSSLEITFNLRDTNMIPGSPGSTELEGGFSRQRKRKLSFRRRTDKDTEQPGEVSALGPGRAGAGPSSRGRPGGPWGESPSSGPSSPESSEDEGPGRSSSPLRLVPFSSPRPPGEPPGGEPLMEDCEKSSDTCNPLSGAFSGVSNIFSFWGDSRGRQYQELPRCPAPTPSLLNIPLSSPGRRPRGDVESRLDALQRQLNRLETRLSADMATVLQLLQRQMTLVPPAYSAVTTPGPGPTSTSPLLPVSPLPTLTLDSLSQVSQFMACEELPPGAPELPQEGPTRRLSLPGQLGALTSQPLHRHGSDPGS
Chain of Pyruvate kinase (Leishmania mexicana) (Q27686 2-499 E452W): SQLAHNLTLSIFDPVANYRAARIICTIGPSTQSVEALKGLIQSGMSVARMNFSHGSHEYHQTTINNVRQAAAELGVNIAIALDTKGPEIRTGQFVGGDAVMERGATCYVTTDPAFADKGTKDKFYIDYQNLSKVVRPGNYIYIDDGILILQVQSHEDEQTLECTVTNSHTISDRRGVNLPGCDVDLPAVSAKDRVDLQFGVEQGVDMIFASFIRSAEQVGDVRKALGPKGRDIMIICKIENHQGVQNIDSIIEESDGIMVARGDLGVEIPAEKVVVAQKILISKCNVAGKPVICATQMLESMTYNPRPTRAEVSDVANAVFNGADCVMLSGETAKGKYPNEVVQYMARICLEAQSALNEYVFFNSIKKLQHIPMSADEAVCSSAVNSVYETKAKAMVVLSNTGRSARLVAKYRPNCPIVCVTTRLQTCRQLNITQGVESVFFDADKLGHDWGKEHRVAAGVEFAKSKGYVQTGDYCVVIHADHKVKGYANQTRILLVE
Chain of ATP-dependent DNA helicase Q1 (Homo sapiens) (P46063 whole entry, looked up): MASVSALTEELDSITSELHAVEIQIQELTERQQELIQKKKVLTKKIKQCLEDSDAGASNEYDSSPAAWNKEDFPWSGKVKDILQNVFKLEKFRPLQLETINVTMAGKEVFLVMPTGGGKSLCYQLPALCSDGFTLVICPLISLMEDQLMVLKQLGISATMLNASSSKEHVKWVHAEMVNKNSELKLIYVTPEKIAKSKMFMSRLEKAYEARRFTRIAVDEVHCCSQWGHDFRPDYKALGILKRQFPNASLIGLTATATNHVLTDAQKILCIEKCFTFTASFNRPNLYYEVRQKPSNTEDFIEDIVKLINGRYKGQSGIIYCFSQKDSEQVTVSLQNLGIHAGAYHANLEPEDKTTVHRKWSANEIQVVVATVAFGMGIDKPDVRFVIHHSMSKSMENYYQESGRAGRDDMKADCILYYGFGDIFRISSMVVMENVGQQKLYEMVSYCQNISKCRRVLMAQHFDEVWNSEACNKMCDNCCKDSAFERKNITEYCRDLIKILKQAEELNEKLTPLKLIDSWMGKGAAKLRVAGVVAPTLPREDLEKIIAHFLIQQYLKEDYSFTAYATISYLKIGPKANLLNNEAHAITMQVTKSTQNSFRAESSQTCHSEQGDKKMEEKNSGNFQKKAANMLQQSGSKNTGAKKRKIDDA
Chain of Guanine nucleotide-binding protein G(i) subunit alpha-1 (Homo sapiens) (P63096 whole entry, looked up): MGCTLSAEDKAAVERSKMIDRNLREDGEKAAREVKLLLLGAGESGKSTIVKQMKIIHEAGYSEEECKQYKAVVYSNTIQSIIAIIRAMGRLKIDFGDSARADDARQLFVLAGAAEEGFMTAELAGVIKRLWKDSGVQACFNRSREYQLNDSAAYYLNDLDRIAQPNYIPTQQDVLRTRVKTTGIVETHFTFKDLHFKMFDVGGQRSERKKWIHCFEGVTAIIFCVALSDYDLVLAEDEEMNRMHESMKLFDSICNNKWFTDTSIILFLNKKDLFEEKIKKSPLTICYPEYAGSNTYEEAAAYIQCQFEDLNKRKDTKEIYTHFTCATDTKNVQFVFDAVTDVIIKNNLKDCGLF

COc1ccc(CCN)cc1O
inactive: outcome [1] | activity change, negative = inhibition [2] -3.06% | Potency [3] > 46 µM | Potency [4] > 46 µM | Potency [5] | outcome [6] | Potency [7] | Potency [8] | outcome [9] | outcome [10] | outcome [11] | outcome [12] | outcome [13] | outcome [14] | outcome [15] | Potency [16] | Potency [17] | Potency [18] | Potency [19] | Potency [20] | Potency [21] | Potency [22] | Potency [23] | outcome [24] | outcome [25] | Potency [26] | Potency [27] | Potency [28] | Potency [29] | outcome [30] | outcome [31] | activation [32] 1.06% | outcome [33] | Potency [34] | Potency [35] | Potency [36]
